These results are taken from PubChem BioAssay (NCI).

Molecules are shown by their SMILES. This is part of a sample that, as a whole, favours compounds with a hit. Of some 83,000 tested, about 20% had one in any assay.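 Single-concentration screen, 48 h exposure, 96-well plates. Endpoint: percent growth. Below 10 = active.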 Values without a mark were called inactive.

In the test the test system is CAKI-1 renal. The experiment in a line: NCI-60 one-dose screen, 48 h (100 = growth as untreated, 0 = no growth, -100 = all killed). Conditions: 10 µM unless noted.
On to `ClCCN(CCCl)C(c1ccccc1)c1ccc(Cl)cc1` (centres undefined), for which the growth is 10.1%.
With `CCCCn1cc(C(=O)/C(C#N)=C/c2cc3ccccc3nc2Cl)c2cc(OC)ccc21` the figure was 75%; with `CCCCNCCc1ccccn1`, 97%; with `CC(=O)C1C(=O)N(C)C(=O)N(C)C1=O`, 102%.
Then `CC1(C)N=C(N)N=C(N)N1c1cccc(C(=O)Nc2cccc(S(=O)(=O)F)c2)c1`, with 98.8%; and `C[C@]12CC[C@@H]3C4=C(CC[C@H]3[C@@H]1CC[C@@H]2O)CC(=O)CC4`, with 92%.
`Oc1ccccc1OB(Oc1ccccc1O)N(CCCl)CCCl`: the growth is 80.4%.
Take `NC(Cc1ccc2c(c1)OCO2)c1ccc2c(c1)OCO2` (centres undefined): the growth was 95.2%.
In the case of `COc1ccc(-c2ccc(OC)c(OC)c2OC)cc1`, the growth was 15.1%.
Then `CC[C@@]1(C2O[C@@H](C3O[C@@](O)(CC)[C@H](C)C[C@@H]3C)C[C@@H]2C)CC[C@H]([C@]2(C)CCC3(C[C@H](O)[C@@H](C)[C@@H]([C@H](C)[C@@H](OC)[C@H](C)C(=O)O)O3)O2)O1` (some centres undefined), with 24.5%.
Turning to `CC1(C)N=C(N)N=C(N)N1c1ccc(CCCCc2ccc(S(=O)(=O)F)cc2)c(Cl)c1`, the growth was 17%.
On to `COc1ccc(C2=NN(c3ccccc3)C(c3sc(N(CCCl)CCCl)nc3Cl)C2)cc1` (centres undefined), for which the growth is 69.4%.
As to `N#CC1c2ccccc2C=CN1C(=O)c1ccc(N(CCCl)CCCl)cc1` (centres undefined), the growth is 69.1%.
`CSc1ccccc1NP1(=O)OCC(C)([N+](=O)[O-])CO1` (centres undefined): the growth is 99.3%.
